Results filed as inconclusive are left out. Where a call stands in place of a potency, no number is given. Unmarked numbers belong to inactive results. Calls of active or inactive are those of the source. Calls come from the whole dose curve; tested in HEK293 reporter line.
Experiment: qHTS for Inhibitors of the Functional Ribonucleoprotein Complex (vRNP) of Lassa (LASV) Arenavirus: LASV Primary Screen - GLuc reporter signal (AID 1347082); note: nearly all actives have a fitted effect of over 60% in size
Conditions: LASV minigenome vRNP, Gaussia luciferase reporter; series mostly up to 57.5 µM

Question: For `COc1c(O)cc2c(c1O)[C@@H]1O[C@H](CO)[C@@H](O)[C@H](O)[C@H]1OC2=O`, which Potency is on record?
Answer: inactive

Question: Which Potency does the source give for `COc1cc([C@H]2Oc3cc([C@H]4Oc5cc(O)cc(O)c5C(=O)[C@H]4O)ccc3O[C@H]2CO)ccc1O` here?
Answer: inactive

Question: For `OC[C@H]1O[C@@H](Oc2cc(O)cc(C=Cc3ccc(O)cc3)c2)[C@H](O)[C@@H](O)[C@H]1O`, which Potency is on record?
Answer: inactive

Question: With `CN(C)CCOc1ccc(-c2nc(-c3ccc4c(c3)CCC4=NO)c(-c3ccncc3)[nH]2)cc1` as the molecule, how does the Potency read?
Answer: inactive

Question: Which Potency does the source give for `CC1(C)S[C@H]2[C@H](NC(=O)[C@@H](N)c3ccc(O)cc3)C(=O)N2[C@@H]1C(=O)O` here?
Answer: inactive

Question: For `O=C(NNC(=O)c1ccc(CNS(=O)(=O)c2ccc(F)c(Cl)c2)cc1)c1ccccc1`, which Potency is on record?
Answer: inactive

Question: Which Potency does the source give for `CNC[C@@H](O)[C@@H](O)[C@H](O)[C@H](O)CO` here?
Answer: inactive

Question: Which Potency does the source give for `CC(C)(O)[C@H]1CC[C@@](C)([C@H]2[C@@H](O)C[C@@]3(C)[C@@H]4C[C@H](O[C@@H]5O[C@H](CO)[C@@H](O)[C@H](O)[C@@H]5O)[C@H]5C(C)(C)[C@@H](O[C@@H]6OC[C@@H](O)[C@H](O)[C@@H]6O)CC[C@@]56C[C@@]46CC[C@]23C)O1` here?
Answer: inactive

Question: With `CC(C)(Cc1ccc2ccccc2c1)NC[C@@H](O)COc1cccc(Cl)c1C#N` as the molecule, how does the Potency read?
Answer: inactive

Question: With `CN(C)c1nc(Cc2ccc(NC(=O)c3ccc(C(F)(F)F)cc3)cc2)nc(N(C)C)c1CC(=O)O` as the molecule, how does the Potency read?
Answer: inactive

Question: With `CC(=O)O[C@]1(C(C)=O)CC[C@H]2[C@@H]3C=C(C)C4=CC(=O)CC[C@]4(C)[C@@H]3CC[C@@]21C` as the molecule, how does the Potency read?
Answer: inactive

Question: For `CC(C)(C)[C@H](NC(=O)c1ccc(N)c(Cl)c1)C(=O)N1CCC[C@@H]1C(=O)N[C@H](C#N)CC(=O)O`, which activity change, negative = inhibition is on record?
Answer: -4.12% [at 5.82 µM]

Question: For `CC1(C)[C@H]2CC[C@]3(C)[C@@H](C(=O)C=C4[C@@H]5C[C@@](C)(C(=O)O)CC[C@]5(C)CC[C@]43C)[C@@]2(C)CC[C@@H]1O`, which Potency is on record?
Answer: inactive

Question: Which Potency does the source give for `O=C(NCc1ccccc1)[C@H](Cc1ccccc1)NC(=O)[C@@H]1O[C@@H]1C(=O)NCCc1ccc(O)cc1` here?
Answer: inactive

Question: Which Potency does the source give for `COC1CCC(C(=O)c2ccc3nc4c(cc3c2)CCCO4)CC1` (stereo not given) here?
Answer: inactive

Question: With `NC1CCC(Nc2nc(Nc3ccc(C(=O)N4CCCCC4)cc3)c3ncn(-c4cccc(F)c4)c3n2)CC1` (stereo not given) as the molecule, how does the Potency read?
Answer: inactive

Question: Which Potency does the source give for `Clc1cccc(-n2nnnc2NCc2ccccc2Oc2ccccn2)c1Cl` here?
Answer: inactive

Question: For `COc1cc(/C=C/C(=O)OC2CC3CCC2(C)C3(C)C)ccc1O` (stereo not given), which Potency is on record?
Answer: inactive

Question: With `C=CC1=C(C(=O)O)N2C(=O)[C@@H](NC(=O)C(=NO)c3csc(N)n3)[C@H]2SC1` as the molecule, how does the Potency read?
Answer: inactive

Question: For `CCNC(=O)Nc1ccc(Oc2ncnc(N)c2C=NOC)cc1Cl`, which Potency is on record?
Answer: inactive

Question: Which Potency does the source give for `O=C(O)[C@H](CC(=O)N1C[C@@H]2CCCC[C@H]2C1)Cc1ccccc1` here?
Answer: inactive

Question: With `CC1C(=O)OC2C(O)C34C5CC(C(C)(C)C)C36C(OC(=O)C6O)OC4(C(=O)O5)C12O` (stereo not given) as the molecule, how does the Potency read?
Answer: inactive

Question: For `CCOC(=O)N1CCN([N+]([O-])=NOc2cc(ON=[N+]([O-])N3CCN(C(=O)OCC)CC3)c([N+](=O)[O-])cc2[N+](=O)[O-])CC1`, which Potency is on record?
Answer: inactive

Question: Which Potency does the source give for `CCOC(=O)O[C@]1(C(=O)OCCl)CC[C@@H]2[C@H]3CCC4=CC(=O)C=C[C@]4(C)[C@@H]3[C@@H](O)C[C@@]21C` here?
Answer: inactive

Question: With `O=C1Nc2ccc(I)cc2C1=Cc1cc(Br)c(O)c(Br)c1` as the molecule, how does the Potency read?
Answer: inactive

Question: For `O=C(C[C@@H]1CC=CCCC(=O)O[C@H](c2ccccc2)CNC1=O)NCc1ccc(Cl)cc1`, which Potency is on record?
Answer: inactive

Question: With `CON=C(C(=O)N[C@@H]1C(=O)N2C(C(=O)OCOC(=O)C(C)(C)C)=C(C=Cc3scnc3C)CS[C@H]12)c1csc(N)n1` as the molecule, how does the Potency read?
Answer: inactive

Question: For `C=CC[N+]1([C@H]2C[C@H]3[C@@H]4CC[C@H]5C[C@H](O)[C@@H](N6CCOCC6)C[C@]5(C)[C@@H]4CC[C@]3(C)[C@H]2OC(C)=O)CCCC1`, which Potency is on record?
Answer: inactive

Question: For `C=C[C@@H]1CN2CCC1C[C@@H]2C(O)c1ccnc2ccc(OC)cc12` (stereo not given in full), which Potency is on record?
Answer: inactive

Question: With `O=C(CS(=O)Cc1ccco1)NCC=CCOc1cc(CN2CCCCC2)ccn1` (stereo not given) as the molecule, how does the Potency read?
Answer: inactive

Question: For `CC(=O)C1=C(O)C=C2Oc3c(C(C)=O)c(O)c(C)c(O)c3C2(C)C1=O` (stereo not given), which Potency is on record?
Answer: inactive

Question: Which Potency does the source give for `COc1ccc(-c2coc3cc(O)ccc3c2=O)cc1` here?
Answer: inactive

Question: For `NC(=O)NN=Cc1ccc([N+](=O)[O-])o1`, which Potency is on record?
Answer: inactive

Question: With `CC(=O)N[C@@H]1[C@H](O[C@@H]2c3ccc(c(Cl)c3)Oc3cc4cc(c3O[C@H]3O[C@H](CO)[C@@H](O)[C@H](O)[C@H]3NC(=O)CCCCCCCC(C)C)Oc3ccc(cc3Cl)C[C@H]3NC(=O)[C@H](N)c5ccc(O)c(c5)Oc5cc(O)cc(c5)[C@H](NC3=O)C(=O)N[C@H]4C(=O)N[C@H]3C(=O)N[C@@H]2C(=O)N[C@@H](C(=O)O)c2cc(O)cc(O[C@H]4O[C@H](CO)[C@@H](O)[C@H](O)[C@H]4O)c2-c2cc3ccc2O)O[C@H](CO)[C@@H](O)[C@@H]1O` as the molecule, how does the Potency read?
Answer: inactive

Question: With `O=C(O)C1=NC(C(=O)O)CC(C=CN2c3cc(O)c(OC4OC(CO)C(O)C(O)C4O)cc3CC2C(=O)O)=C1` (stereo not given) as the molecule, how does the Potency read?
Answer: inactive

Question: For `C[N+]1(C)[C@@H]2C[C@@H](OC(=O)C(O)(c3cccs3)c3cccs3)C[C@H]1[C@@H]1O[C@@H]12`, which Potency is on record?
Answer: inactive

Question: For `COC(=O)[C@@H]1[C@H]2C[C@@H]3c4[nH]c5ccccc5c4CCN3C[C@@H]2CC[C@@H]1O`, which Potency is on record?
Answer: inactive

Question: Which Potency does the source give for `CN[C@@H]1[C@@H](O)[C@@H](O[C@@H]2[C@@H](O)[C@H](O[C@H]3O[C@H](CN)[C@@H](O)[C@H](O)[C@@H]3O)[C@@H](N)C[C@@H]2NC(=O)[C@@H](O)CN)OC[C@]1(C)O` here?
Answer: inactive

Question: Which Potency does the source give for `CN(C1CCc2c(c3ccccc3n2CC(=O)O)C1)S(=O)(=O)c1ccc(F)cc1` (stereo not given) here?
Answer: inactive

Question: Which Potency does the source give for `CN(C)CCC=C1c2ccccc2COc2ccc(CC(=O)O)cc21` here?
Answer: inactive
